About 83,000 compounds went through this panel and 20% of them were active in at least one assay; those are over-represented in the sample as a whole.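 Cell lines were cultured in 96-well plates, exposed to a single compound concentration, and assessed for percent growth 48 hours later.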 Calls of active or inactive are those of the source. How the source made its calls: active means growth percent below 10; inactive means the rest.
Assays:
Test in all cases: NCI-60 one-dose screen, 48 h (100 = growth as untreated, 0 = no growth, -100 = all killed)
[1] = tested on: DU-145 prostate; conditions: 10 µM unless noted
[2] = tested on: K-562 leukemia; conditions: 10 µM unless noted
[3] = tested on: MALME-3M melanoma; conditions: 10 µM unless noted
[4] = tested on: MDA-MB-231 breast; conditions: 10 µM unless noted
[5] = tested on: RXF 393 renal; conditions: 10 µM unless noted
[6] = tested on: SF-268 CNS; conditions: 10 µM unless noted
[7] = tested on: SF-295 CNS; conditions: 10 µM unless noted
[8] = tested on: UACC-257 melanoma; conditions: 10 µM unless noted
[9] = tested on: M14 melanoma; conditions: 10 µM unless noted
[10] = tested on: HCT-15 colon; conditions: 10 µM unless noted
[11] = tested on: HT29 colon; conditions: 10 µM unless noted
[12] = tested on: SNB-75 CNS; conditions: 10 µM unless noted
[13] = tested on: SNB-19 CNS; conditions: 10 µM unless noted
[14] = tested on: U251 CNS; conditions: 10 µM unless noted
[15] = tested on: PC-3 prostate; conditions: 10 µM unless noted
[16] = tested on: SK-MEL-5 melanoma; conditions: 10 µM unless noted
[17] = tested on: UACC-62 melanoma; conditions: 10 µM unless noted
[18] = tested on: LOX IMVI melanoma; conditions: 10 µM
[19] = tested on: SK-MEL-28 melanoma; conditions: 10 µM unless noted
[20] = tested on: SF-539 CNS; conditions: 10 µM unless noted

Measured: growth

CC1=CC(=Nc2ccc(N(C)C)cc2)C=C(C)C1=O
inactive: [1] 101% | [2] 75.1% | [3] 92.6% | [4] 64% | [5] 65.1% | [6] 88.6% | [7] 97.3% | [8] 77.5% | [9] 91.9% | [10] 85.7% | [11] 98.6% | [12] 75.8% | [13] 106% | [14] 92.7% | [15] 69.9% | [16] 74% | [17] 37.7% | [18] 46.4% | [19] 96.8%

CC(C)c1ccccc1NC(=O)N1CCC(C(C)C)CC1
inactive: [1] 112% | [2] 99.4% | [3] 105% | [4] 117% | [5] 101% | [6] 115% | [20] 111% | [8] 95.8% | [9] 107% | [10] 110% | [11] 107% | [12] 89.3% | [13] 107% | [14] 98.1% | [15] 97.9% | [16] 97.4% | [17] 105% | [18] 103% | [19] 106%

OCC(O)COc1ccc(Cl)cc1Cl (configuration not stated)
inactive: [1] 110% | [2] 88.6% | [3] 94.8% | [4] 97.8% | [5] 115% | [6] 105% | [7] 97.5% | [8] 79.6% | [9] 95.9% | [10] 105% | [11] 93.9% | [12] 85.8% | [13] 93.3% | [14] 89.3% | [15] 97.3% | [16] 109% | [17] 96.6% | [18] 111% | [19] 96.5%

O=C(O)c1c[nH]c2ccccc2c1=O
inactive: [1] 98.6% | [2] 93.1% | [3] 91.9% | [4] 98.1% | [5] 116% | [6] 102% | [7] 104% | [20] 93.9% | [8] 112% | [10] 110% | [11] 97.6% | [12] 89.9% | [13] 101% | [14] 93.9% | [15] 97.6% | [16] 101% | [17] 101% | [18] 97.2% | [19] 102%

Cn1c(=O)c2[nH]c(CC(=O)O)nc2n(C)c1=O
inactive: [1] 108% | [2] 105% | [3] 99.4% | [4] 100% | [5] 104% | [6] 101% | [7] 101% | [8] 96.9% | [9] 104% | [10] 107% | [11] 101% | [12] 98.1% | [13] 100% | [14] 103% | [15] 96.8% | [16] 106% | [17] 108% | [18] 101% | [19] 101%

CCCCN(C=S)CCCC
inactive: [1] 112% | [2] 113% | [3] 101% | [4] 104% | [5] 101% | [6] 105% | [7] 99.1% | [8] 99.6% | [9] 94.8% | [10] 98.1% | [11] 102% | [12] 87.4% | [13] 94.3% | [14] 90.3% | [15] 91.5% | [16] 101% | [17] 96.4% | [18] 106% | [19] 96.2%

NC(=S)N/N=C/c1ccc(OC(=O)COc2ccc(Cl)cc2)cn1
inactive: [1] 29.3% | [2] 44.1% | [3] 45.5% | [4] 66.6% | [5] 67% | [6] 27.8% | [7] 99.2% | [8] 78.1% | [9] 17.9% | [10] 70.6% | [11] 79.3% | [12] 44.9% | [13] 72.9% | [14] 32.6% | [15] 64.3% | [16] 30.7% | [18] 23.8% | [19] 76.5%
active: [17] 8.53%

CC1(C)OC2C(CO)OC(n3ccc(=O)[nH]c3=O)C2O1 (configuration not stated)
inactive: [1] 112% | [2] 110% | [3] 85.2% | [4] 92.9% | [5] 113% | [6] 102% | [7] 104% | [8] 75.7% | [9] 105% | [10] 102% | [11] 94.3% | [12] 106% | [13] 100% | [14] 87.6% | [15] 90.2% | [16] 97.9% | [17] 93.9% | [18] 101% | [19] 108%

Oc1ccc(CCC2CCNc3ccccc32)cc1 (configuration not stated)
inactive: [1] 93.4% | [2] 69.7% | [3] 98.8% | [4] 86.2% | [5] 81.5% | [6] 83.1% | [7] 75.2% | [20] 75.7% | [9] 89.4% | [10] 83.2% | [11] 93.7% | [12] 76.6% | [13] 87.2% | [14] 71.5% | [15] 60.7% | [16] 58% | [17] 72% | [18] 81.1% | [19] 94.4%

O=C(Nc1ccc([N+](=O)[O-])cc1)C(=O)Nc1ccc([N+](=O)[O-])cc1
inactive: [1] 110% | [2] 106% | [3] 105% | [4] 98.1% | [5] 109% | [6] 100% | [7] 102% | [8] 77.7% | [9] 104% | [10] 101% | [11] 91.5% | [12] 116% | [13] 99.6% | [14] 81.2% | [15] 90.5% | [16] 100% | [17] 97% | [18] 94.9% | [19] 115%

CN1CCCN(C(c2ccccc2)c2ccc(Br)cc2)CC1 (configuration not stated)
active: [9] -8.62%
inactive: [1] 94.8% | [2] 20.3% | [3] 63.1% | [4] 49% | [6] 61.6% | [7] 57.8% | [20] 75.2% | [8] 91% | [10] 63.8% | [11] 39.1% | [12] 38.5% | [13] 99.6% | [14] 71.1% | [15] 61.4% | [16] 60.3% | [18] 69.7% | [19] 64.9%

CC(C)(C)NCCC(O)c1cc(C(F)(F)F)nc2c(C(F)(F)F)cccc12 (configuration not stated)
active: [18] 1.78%
inactive: [1] 73.6% | [2] 64.5% | [3] 102% | [4] 55.1% | [5] 73.3% | [6] 71% | [20] 75.1% | [8] 90.1% | [9] 84.6% | [10] 79.2% | [11] 66.5% | [12] 78.2% | [13] 87.2% | [14] 54.3% | [15] 55.3% | [16] 81.8% | [17] 74.7% | [19] 117%

Nc1cc(N)ncn1
inactive: [1] 110% | [2] 91.3% | [3] 106% | [4] 96.1% | [6] 102% | [7] 104% | [20] 99.2% | [8] 112% | [9] 97.2% | [10] 102% | [11] 104% | [12] 88.9% | [13] 96.1% | [14] 104% | [15] 97.7% | [16] 98.3% | [17] 99.6% | [18] 98.4% | [19] 98.9%

CC(C)(C)CC1(C)NC(=O)NC1=O (configuration not stated)
inactive: [1] 114% | [2] 126% | [3] 111% | [4] 118% | [6] 119% | [7] 108% | [20] 109% | [8] 114% | [9] 104% | [10] 110% | [11] 107% | [12] 83.8% | [13] 110% | [14] 111% | [15] 106% | [16] 108% | [18] 102% | [19] 116%

O=C(NC1CCCCC1)c1ccc(Cl)cc1
inactive: [1] 103% | [2] 96.5% | [3] 106% | [4] 113% | [6] 97.1% | [7] 105% | [20] 104% | [8] 105% | [9] 105% | [10] 108% | [11] 101% | [12] 90% | [13] 101% | [14] 98.6% | [15] 102% | [16] 101% | [17] 97.6% | [18] 97.4% | [19] 112%

CC(C)NC(=O)OCc1c(COC(=O)NC(C)C)c(-c2ccc(Cl)cc2)n2c1CCC2
inactive: [1] 15% | [2] 58.4% | [3] 59.3% | [4] 65.8% | [6] 31% | [7] 20.8% | [20] 16.3% | [8] 88.8% | [9] 33.2% | [10] 58.4% | [11] 56% | [12] 34.1% | [13] 57.9% | [14] 49% | [15] 68.2% | [16] 68.1% | [18] 30.5% | [19] 84.7%

COc1cc2c(c(OC)c1OC)-c1ccc(SC)c(=O)cc1[C@@H](NC1OC(CO)C(O)C(O)C1O)CC2 (some centres not stated)
active: [1] 6.12% | [2] 4.19% | [4] 7.41% | [7] -35.8% | [20] 1.24% | [11] 0.658% | [16] -18.3%
inactive: [3] 54.6% | [6] 22.7% | [8] 50.5% | [9] 11.3% | [10] 14.8% | [12] 24.9% | [13] 71.5% | [15] 15.7% | [17] 43.3% | [18] 22.3% | [19] 61.1%

Cc1ccc(NC(=S)N2CCOCC2)cc1C
inactive: [1] 109% | [2] 95.4% | [3] 93.8% | [4] 99.9% | [6] 110% | [7] 96.2% | [20] 103% | [8] 93.5% | [9] 93.1% | [10] 86.2% | [11] 114% | [12] 106% | [13] 94.5% | [15] 104% | [16] 96.5% | [17] 94% | [18] 82.3% | [19] 111%
